Assay [1] in a line: Nuclear factor erythroid 2-related factor 2/antioxidant responsive element (Nrf2/ARE) small molecule agonists: qHTS cell viability counter screen in human keratinocytes (AID 1919968; active = well fitted curve in the direction sought with a large enough effect in the repeat runs; an effect the other way counts as inactive or inconclusive; note: nearly all actives have a fitted effect of over 55% in size; note: potency is the fitted concentration of half-maximal effect). A digest of the protocol:
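Cells of the KeratinoSens line were plated at 1,500 per well and left for 5 h before compound transfer from DMSO stocks. After a 23 h incubation (37 C, 5% CO2), CellTiter-Fluor was added. Signal was taken as fluorescence intensity 1 h later.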
On the technique in general: Quantitative high-throughput screening tests each substance at several concentrations.

Assay [2] is described as follows: Nuclear factor erythroid 2-related factor 2/antioxidant responsive element (Nrf2/ARE) small molecule agonists: luciferase reporter gene qHTS assay in human keratinocytes (AID 1919969). Note: nearly all actives have a fitted effect of over 35% in size. Note: potency is the fitted concentration of half-maximal effect. Background: A reporter such as luciferase makes a cellular process visible.
Assay [3] has as its target Gonadotropin-releasing hormone receptor (Homo sapiens) (UniProt P30968). Briefly: Human gonadotropin-releasing hormone receptor (GnRHR) small molecule agonists, calcium flux assay in GnRHR-HEK293 cells (AID 1920063). Note: nearly all actives have a fitted effect of over 35% in size. Note: potency is the fitted concentration of half-maximal effect. A digest of the protocol:
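Compounds dissolved in DMSO are pin-transferred onto dye-loaded GnRHR-HEK293 cells, which were seeded 18 h before at 37 C/5% CO2. Calcium signal is read as fluorescence intensity at 1 s intervals for 3 min.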

In assay [4] the target is KiSS-1 receptor (Homo sapiens) (UniProt Q969F8). Briefly: Human kisspeptin (KISS1R) small molecule agonists, calcium flux assay in KISS1R-HEK293 cells (AID 1920064; active = well fitted curve in the direction sought with a large enough effect in the repeat runs; an effect the other way counts as inactive or inconclusive). A digest of the protocol: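 Cell line: HEK293, stable human KISS1R. Dye loading 1 h at 37 C after 18 h culture. Read: kinetic fluorescence, 480/540 nm, 3 min at 1 s intervals.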
The nature of assay [5]: G protein-coupled receptor (GPCR) small molecule agonists, calcium flux assay: HEK293 wild type cell line counter screen (AID 1920065). A digest of the protocol: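 Tox21 10K compounds, 15 concentrations each in triplicate, pin-transferred in DMSO onto dye-loaded cells; kinetic read at 480/540 nm for 3 min, 1 s intervals.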
For orientation: Calcium assays in cells follow changes in intracellular calcium, usually with a dye or a luminescent sensor.

A short description of assay [6]: p53 small molecule agonists, cell-based qHTS assay with rat liver microsomes (AID 1963578). A digest of the protocol:
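p53RE-bla cells, 4,000/well, pre-incubated 5 h, then given compounds plus rat liver microsomes (0.5 mg/mL final) and NADPH (0.5 mg/mL final). Incubation 16 h at 37 C; beta-lactamase reporter read by LiveBLAzer fluorescence after 2 h at room temperature.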

Assay [7] can be described thus: p53 small molecule agonists, cell-based qHTS assay with human liver microsomes: qHTS cell viability counter screen (AID 1963579). Note: nearly all actives have a fitted effect of over 45% in size. Note: potency is the fitted concentration of half-maximal effect. A digest of the protocol: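 p53RE-bla cells, 4,000/well, dosed 5 hours after plating, with human liver microsomes (0.5 mg/mL final) plus NADPH (0.5 mg/mL final), 16 hours at 37 C. Viability read as CellTiter-Glo luminescence after 30 min at room temperature.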

Assay [8] is described as follows: p53 small molecule agonists, cell-based qHTS assay: qHTS cell viability counter screen (AID 1963581). Note: nearly all actives have a fitted effect of over 45% in size. Note: potency is the fitted concentration of half-maximal effect. A digest of the protocol:
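ATP content measured by luminescence in HCT-116 p53RE-bla cells treated 16 h at 37 C, same wells as the reporter screen.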

Assay [9] concerns the target 5-hydroxytryptamine receptor 2A (Homo sapiens) (UniProt P28223). The assay can be described thus: 5-hydroxytryptamine receptor 2A (HTR2A) small molecule antagonists, cell-based qHTS assay (AID 1963586). Note: nearly all actives have a fitted effect of over 45% in size. Note: potency is the fitted concentration of half-maximal effect. A digest of the protocol:
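CHO cells stably expressing human HTR2A were plated for 18 h at 37 C, then loaded with calcium dye for 1 h. Compounds were preincubated 5 min at room temperature before DOI (4 nM solution) was added. Kinetic fluorescence was read for 3 min.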

For assay [10] the target is unchanged. The assay can be described thus: 5-hydroxytryptamine receptor 2A (HTR2A) small molecule agonists, cell-based qHTS assay (AID 1963587). Note: nearly all actives have a fitted effect of over 30% in size. Note: potency is the fitted concentration of half-maximal effect. A digest of the protocol: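 CHO cells stably expressing human HTR2A, plated 18 h, loaded with calcium dye 1 h at 37 C. Agonist mode: compounds added and intracellular calcium fluorescence recorded kinetically for 2 min at 1 sec intervals.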

Assay [11] addresses Muscarinic acetylcholine receptor M1 (Homo sapiens) (UniProt P11229). The assay can be described thus: Cholinergic receptor muscarinic 1 (CHRM1) small molecule antagonists, cell-based qHTS assay (AID 1963588). Note: nearly all actives have a fitted effect of over 40% in size. Note: potency is the fitted concentration of half-maximal effect. A digest of the protocol: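 Compounds were tested at 15 concentrations in three independent runs. Dye-loaded CHRM1-CHO cells were exposed 5 min at room temperature before stimulation by acetylcholine added at 50nM. Intracellular calcium was read kinetically on FDSS for 3 min.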

Assay [12] shares this target. The assay can be described thus: Cholinergic receptor muscarinic 1 (CHRM1) small molecule agonists, cell-based qHTS assay (AID 1963589). Note: nearly all actives have a fitted effect of over 35% in size. A digest of the protocol:
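Homogeneous fluorescence calcium flux, agonist mode. Human M1-expressing CHO cells; compound dosed at 15 concentrations, three independent runs; signal sampled every 1 sec.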

The nature of assay [13]: cAMP Responsive Elements (CRE) small molecule antagonists, cell-based qHTS assay (AID 1963591; active = well fitted inhibition curve with a large enough effect in the signal ratio in the repeat runs, not every such curve was filed as active; the % refers to the signal ratio). A digest of the protocol: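 First, CRE-bla HEK293T cells settled 18 h at 37 C. Next, compound and 0.25 uM final NKH477 were applied for 3 h. Last, LiveBLAzer B/G substrate was loaded for 2 h at room temperature.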
In assay [14] the target is Beta-2 adrenergic receptor (Homo sapiens) (UniProt P07550). Briefly: Adrenergic beta2 receptor (ADRB2) small molecule antagonists, cell-based qHTS assay (AID 1963592). Note: nearly all actives have a fitted effect of over 50% in size. Note: potency is the fitted concentration of half-maximal effect. A digest of the protocol:
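Assay format: CHO-ADRB2 cells, 18-20hr seeding at 37C/5% CO2, then compound plus 1nM isoproterenol agonist mix for 0.5hr RT. Homogeneous time-resolved fluorescence cAMP detection after 1hr, expressed as 665/615 nm ratio.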

The target in assay [15] is D(2) dopamine receptor (Homo sapiens) (UniProt P14416). The assay can be described thus: Dopamine D2 receptor (DRD2) small molecule antagonists, cell-based qHTS assay (AID 1963595; active = well fitted inhibition curve with a large enough effect in the signal ratio in the repeat runs, with a control signal flat; the % refers to the signal ratio). A digest of the protocol: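 Stable D2 receptor HEK293 line, 24 h after seeding. Compound preincubated 10 min, then quinpirole (12 nM) with forskolin analogue NKH477 (200 nM), 30 min, room temperature. Detection by time-resolved FRET of cAMP.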

Assay [16] is described as follows: p53 small molecule agonists, cell-based qHTS assay with rat liver microsomes: qHTS cell viability counter screen (AID 1963580). Note: nearly all actives have a fitted effect of over 45% in size. A digest of the protocol: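 After the beta-lactamase ratio was read, CellTiter-Glo was added to the same wells and luminescence measured at 30 min; cells had been treated 16 h at 37 C with compounds, rat liver microsomes and NADPH (0.5 mg/mL final each).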

A short description of assay [17]: cAMP Responsive Elements (CRE) small molecule agonists, cell-based qHTS assay (AID 1963590). A digest of the protocol:
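HEK 293T cells stably bearing CRE-bla were plated at 2,000 cells per well and rested 18 h. Compounds, positive controls or DMSO were added for 3 h at 37 C. LiveBLAzer B/G substrate was then loaded for 2 h at room temperature.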

Assay [18] addresses D(2) dopamine receptor (Homo sapiens) (UniProt P14416). The assay can be described thus: Dopamine D2 receptor (DRD2) small molecule agonists, cell-based qHTS assay (AID 1963594). Note: nearly all actives have a fitted effect of over 35% in size. A digest of the protocol: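 HEK293 cells stably expressing human DRD2, pre-treated with PDE inhibitor Ro20-1724 (0.1 mM final) and compound 10 min at room temperature, then stimulated with NKH477 (200nM […]) for 30 min. cAMP read by HTRF (665/620 nm).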

A short description of assay [19]: p53 small molecule agonists, cell-based qHTS assay (AID 1963582; active = well fitted activation curve with a large enough effect in the signal ratio in the repeat runs, not every such curve was filed as active; the % refers to the signal ratio). A digest of the protocol:
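16 h compound exposure (37 C) of p53 response element–bla cells, preceded by 5 h recovery at 37 C/5% CO2; read-out via LiveBLAzer B/G FRET substrate, 2 h RT, fluorescence intensity.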

Assay [20] addresses Beta-2 adrenergic receptor (Homo sapiens) (UniProt P07550). The assay can be described thus: Adrenergic beta2 receptor (ADRB2) small molecule agonists, cell-based qHTS assay (AID 1963593).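 Note: CHO cells stably overexpressing human ADRB2.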 A digest of the protocol: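 CHO cells stably over-expressing ADRB2 were plated overnight at 37C, then dosed with compounds plus a stimulation mix containing 100uM IBMX and 25uM Ro-20-1724 for 0.5hr at room temperature. cAMP was measured by HTRF competition, 1hr.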

The values below come from PubChem BioAssay (Tox21).

Results filed as inconclusive are left out. Activity calls are given as the source filed them. Unless noted, calls come from the whole dose curve.

Chain of Muscarinic acetylcholine receptor M1 (Homo sapiens) (P11229 whole entry, looked up): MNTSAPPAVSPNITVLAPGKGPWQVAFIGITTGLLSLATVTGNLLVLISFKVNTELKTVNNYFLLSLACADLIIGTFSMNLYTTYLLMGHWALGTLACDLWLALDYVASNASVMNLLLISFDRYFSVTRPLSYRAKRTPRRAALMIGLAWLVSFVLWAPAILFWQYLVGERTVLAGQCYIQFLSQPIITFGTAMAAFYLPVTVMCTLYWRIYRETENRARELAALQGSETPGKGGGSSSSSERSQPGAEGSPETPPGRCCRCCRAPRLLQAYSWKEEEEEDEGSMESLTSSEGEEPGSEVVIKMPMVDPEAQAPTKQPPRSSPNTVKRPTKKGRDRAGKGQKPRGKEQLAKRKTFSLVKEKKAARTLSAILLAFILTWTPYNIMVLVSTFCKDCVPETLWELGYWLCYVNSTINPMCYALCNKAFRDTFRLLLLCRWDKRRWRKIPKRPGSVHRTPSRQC
Chain of D(2) dopamine receptor (Homo sapiens) (P14416 whole entry, looked up): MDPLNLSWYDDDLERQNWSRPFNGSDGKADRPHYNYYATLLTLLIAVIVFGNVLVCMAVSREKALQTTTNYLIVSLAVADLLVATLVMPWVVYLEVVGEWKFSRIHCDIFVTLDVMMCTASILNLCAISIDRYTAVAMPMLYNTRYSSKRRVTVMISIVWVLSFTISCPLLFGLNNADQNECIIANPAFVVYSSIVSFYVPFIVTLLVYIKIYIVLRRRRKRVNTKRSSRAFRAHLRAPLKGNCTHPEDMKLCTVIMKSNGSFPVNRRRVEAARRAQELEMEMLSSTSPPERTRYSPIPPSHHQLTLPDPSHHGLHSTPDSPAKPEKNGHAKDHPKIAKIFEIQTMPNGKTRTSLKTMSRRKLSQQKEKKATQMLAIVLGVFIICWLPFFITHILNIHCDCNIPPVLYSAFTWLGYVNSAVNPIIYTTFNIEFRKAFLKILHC
Chain of Gonadotropin-releasing hormone receptor (Homo sapiens) (P30968 whole entry, looked up): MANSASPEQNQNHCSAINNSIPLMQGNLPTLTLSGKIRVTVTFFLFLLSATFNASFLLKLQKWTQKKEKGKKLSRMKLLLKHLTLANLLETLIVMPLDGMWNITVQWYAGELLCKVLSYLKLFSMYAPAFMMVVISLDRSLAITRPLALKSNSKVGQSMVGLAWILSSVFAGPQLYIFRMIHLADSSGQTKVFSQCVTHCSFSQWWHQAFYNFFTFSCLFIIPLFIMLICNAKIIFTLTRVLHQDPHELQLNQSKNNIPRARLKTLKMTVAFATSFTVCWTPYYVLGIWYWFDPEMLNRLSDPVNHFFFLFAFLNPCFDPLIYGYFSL
Chain of KiSS-1 receptor (Homo sapiens) (Q969F8 whole entry, looked up): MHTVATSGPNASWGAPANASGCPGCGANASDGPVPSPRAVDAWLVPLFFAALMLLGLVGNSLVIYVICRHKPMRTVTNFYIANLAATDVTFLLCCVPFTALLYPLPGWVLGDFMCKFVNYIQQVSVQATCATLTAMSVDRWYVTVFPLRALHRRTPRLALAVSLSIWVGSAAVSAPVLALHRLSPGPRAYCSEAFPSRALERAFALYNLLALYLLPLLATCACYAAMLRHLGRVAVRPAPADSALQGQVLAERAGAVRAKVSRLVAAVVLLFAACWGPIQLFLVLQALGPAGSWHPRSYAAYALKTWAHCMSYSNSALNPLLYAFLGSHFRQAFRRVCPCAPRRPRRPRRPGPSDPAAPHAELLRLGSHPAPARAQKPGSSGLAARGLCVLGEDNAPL
Chain of 5-hydroxytryptamine receptor 2A (Homo sapiens) (P28223 whole entry, looked up): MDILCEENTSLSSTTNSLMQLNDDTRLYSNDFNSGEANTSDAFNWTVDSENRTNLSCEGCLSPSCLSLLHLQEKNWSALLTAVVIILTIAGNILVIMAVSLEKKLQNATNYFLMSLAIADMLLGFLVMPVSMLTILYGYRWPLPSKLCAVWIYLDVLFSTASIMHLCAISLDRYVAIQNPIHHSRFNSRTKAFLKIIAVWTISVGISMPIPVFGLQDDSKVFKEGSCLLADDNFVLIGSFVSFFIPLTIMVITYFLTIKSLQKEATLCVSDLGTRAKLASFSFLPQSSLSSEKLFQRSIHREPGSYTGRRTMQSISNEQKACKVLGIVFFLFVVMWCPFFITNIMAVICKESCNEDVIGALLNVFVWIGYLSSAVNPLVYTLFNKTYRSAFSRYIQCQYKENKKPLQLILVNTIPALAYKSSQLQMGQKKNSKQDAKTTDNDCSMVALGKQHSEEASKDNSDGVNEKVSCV
Chain of Beta-2 adrenergic receptor (Homo sapiens) (P07550 whole entry, looked up): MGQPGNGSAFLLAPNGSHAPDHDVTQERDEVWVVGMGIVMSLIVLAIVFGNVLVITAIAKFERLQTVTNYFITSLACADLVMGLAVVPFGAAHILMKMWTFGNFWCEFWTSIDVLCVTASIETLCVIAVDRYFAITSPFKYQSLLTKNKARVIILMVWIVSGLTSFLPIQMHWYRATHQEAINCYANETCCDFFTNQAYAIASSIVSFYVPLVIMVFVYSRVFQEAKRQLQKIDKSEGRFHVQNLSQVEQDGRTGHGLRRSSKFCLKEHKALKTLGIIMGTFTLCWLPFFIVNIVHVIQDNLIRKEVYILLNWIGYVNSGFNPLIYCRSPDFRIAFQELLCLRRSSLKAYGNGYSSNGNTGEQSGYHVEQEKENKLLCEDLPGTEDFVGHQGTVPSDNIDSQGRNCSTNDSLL

For the compound `CC(c1ccccc1)(c1ccc(O)cc1)c1ccc(O)cc1`, the Potency was 43.3 µM (active) in assay [1], 45.8 µM (active) in assay [7], 49 µM (active) in [10] and 61.1 µM (active) in assay [14]. In addition, the Potency result in assay [2], in assay [3], in assay [4], in assay [5], in [6] and in assay [8] was “inactive” each time. The Potency entry in assay [9], in assay [11], in assay [12], in [13] and in [15] was “inactive” in each case.

With `NC(=O)c1ccc(N)nc1`, the Potency entry in [1], in assay [2], in [3], in assay [4], in assay [5] and in [6] was “inactive” each time. In addition, the Potency entry in assay [16], in assay [10], in assay [11], in assay [12], in [17] and in assay [13] was “inactive” each time. In addition, the Potency result in assay [14], in assay [18] and in [15] was “inactive” each time. Also, the Potency in assay [8] was 5.76 µM (active).

For `O=C(O)c1cc[c]([Hg][Cl])cc1`, the results for the Potency in assay [1] and in assay [2] were 48.6 µM (active) and 21.7 µM (active), respectively. Also, the Potency entry in assay [3], in assay [4], in [5], in [6], in assay [16] and in assay [8] was “inactive” in each case. The Potency entry in assay [19], in assay [9], in [10], in assay [11], in assay [12] and in assay [14] was “inactive” in each case. Also, the Potency entry in [18] was “inactive”.

In the case of `O=C(CCCN1CCC2(CC1)C(=O)NCN2c1ccccc1)c1ccc(F)cc1`, the Potency result in assay [1], in assay [2], in [4], in assay [5], in assay [6] and in [7] was “inactive” in each case. The Potency result in [19], in [11], in assay [12], in assay [17], in assay [13] and in [18] was “inactive” throughout. For the same compound, the Potency in assay [3] was 6.01 µM (active); in assay [14], 1.5 µM (active).

On to `CCCSC(=O)N(CCC)CCC`, for which the Potency entry in [1], in assay [2], in [3], in assay [4], in assay [5] and in assay [6] was “inactive” in each case. Also, the Potency result in assay [7], in assay [8], in assay [19], in assay [10], in assay [17] and in [14] was “inactive” throughout. Moreover, in assay [18], the Potency entry is “inactive”.

Consider `Clc1ccccc1N1CCNCC1`, for which the Potency result in assay [1], in assay [2], in assay [3], in assay [4], in assay [5] and in assay [6] was “inactive” in each case. Moreover, the Potency entry in [16], in assay [19], in [11], in [12], in [17] and in assay [13] was “inactive” each time. Also, the Potency result in [18] and in [15] was “inactive” each time. In addition, in [9], the Potency is 1.16 µM (active).

Consider `CCC(C)c1cc([N+](=O)[O-])cc([N+](=O)[O-])c1OC(=O)C=C(C)C` (centres undefined), for which the Potency in [1] was 48.6 µM (active); in assay [2], 24.3 µM (active). In addition, the Potency entry in assay [3], in assay [4], in [5], in assay [6], in assay [16] and in assay [8] was “inactive” each time. Besides, the Potency entry in assay [9], in [11], in assay [12], in [14] and in assay [15] was “inactive” each time.

As to `CC(C)OC(=O)C(O)(c1ccc(Cl)cc1)c1ccc(Cl)cc1`, the Potency in assay [1] is 30.6 µM (active); in [7] it was 40.8 µM (active); in assay [11], 13.3 µM (active). Also, the Potency entry in assay [2], in assay [3], in assay [4], in assay [5], in assay [6] and in assay [9] was “inactive” each time. The Potency result in [10] and in assay [18] was “inactive” throughout.

`FC(F)OC(F)(F)C(F)Cl` (centres undefined): the Potency entry in assay [1], in assay [2], in [3], in assay [4], in assay [5] and in [6] was “inactive” each time. In addition, the Potency entry in assay [16], in assay [19], in assay [9], in assay [10], in [12] and in assay [17] was “inactive” each time. For the same compound, the Potency entry in [13], in [14], in assay [20], in assay [18] and in assay [15] was “inactive” each time.
